This passage reports log2 fold change results from the supplement of paper PMC12819154, “High-throughput peptide-centric local stability assay extends protein–ligand identification to membrane proteins, tissues and bacteria” (Nature Structural & Molecular Biology, 2025).

Chain of UniProt Q9QZD8 (Q9QZD8 whole entry): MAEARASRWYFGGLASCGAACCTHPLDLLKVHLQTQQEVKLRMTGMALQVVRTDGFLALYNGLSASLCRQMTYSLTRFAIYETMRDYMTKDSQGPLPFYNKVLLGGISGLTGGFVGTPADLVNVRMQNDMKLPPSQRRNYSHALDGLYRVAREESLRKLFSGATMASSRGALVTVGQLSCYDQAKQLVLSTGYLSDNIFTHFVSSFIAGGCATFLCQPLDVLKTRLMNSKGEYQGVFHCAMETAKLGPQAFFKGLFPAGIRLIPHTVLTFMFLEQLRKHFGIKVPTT
Chain of UniProt Q9D6U8 (Q9D6U8 whole entry): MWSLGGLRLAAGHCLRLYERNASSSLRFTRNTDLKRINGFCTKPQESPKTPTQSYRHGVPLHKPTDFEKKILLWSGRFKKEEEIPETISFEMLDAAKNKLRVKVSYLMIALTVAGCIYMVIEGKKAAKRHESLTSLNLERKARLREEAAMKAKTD
Chain of UniProt P47757 (P47757 whole entry): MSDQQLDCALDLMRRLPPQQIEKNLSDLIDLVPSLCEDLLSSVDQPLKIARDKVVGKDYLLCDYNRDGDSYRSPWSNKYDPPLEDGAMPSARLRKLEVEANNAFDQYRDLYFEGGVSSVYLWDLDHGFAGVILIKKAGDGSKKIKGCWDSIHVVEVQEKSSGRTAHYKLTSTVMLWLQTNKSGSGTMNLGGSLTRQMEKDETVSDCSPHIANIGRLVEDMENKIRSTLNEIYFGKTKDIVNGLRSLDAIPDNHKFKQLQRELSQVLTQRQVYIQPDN
Chain of UniProt Q9DBN5 (Q9DBN5 whole entry): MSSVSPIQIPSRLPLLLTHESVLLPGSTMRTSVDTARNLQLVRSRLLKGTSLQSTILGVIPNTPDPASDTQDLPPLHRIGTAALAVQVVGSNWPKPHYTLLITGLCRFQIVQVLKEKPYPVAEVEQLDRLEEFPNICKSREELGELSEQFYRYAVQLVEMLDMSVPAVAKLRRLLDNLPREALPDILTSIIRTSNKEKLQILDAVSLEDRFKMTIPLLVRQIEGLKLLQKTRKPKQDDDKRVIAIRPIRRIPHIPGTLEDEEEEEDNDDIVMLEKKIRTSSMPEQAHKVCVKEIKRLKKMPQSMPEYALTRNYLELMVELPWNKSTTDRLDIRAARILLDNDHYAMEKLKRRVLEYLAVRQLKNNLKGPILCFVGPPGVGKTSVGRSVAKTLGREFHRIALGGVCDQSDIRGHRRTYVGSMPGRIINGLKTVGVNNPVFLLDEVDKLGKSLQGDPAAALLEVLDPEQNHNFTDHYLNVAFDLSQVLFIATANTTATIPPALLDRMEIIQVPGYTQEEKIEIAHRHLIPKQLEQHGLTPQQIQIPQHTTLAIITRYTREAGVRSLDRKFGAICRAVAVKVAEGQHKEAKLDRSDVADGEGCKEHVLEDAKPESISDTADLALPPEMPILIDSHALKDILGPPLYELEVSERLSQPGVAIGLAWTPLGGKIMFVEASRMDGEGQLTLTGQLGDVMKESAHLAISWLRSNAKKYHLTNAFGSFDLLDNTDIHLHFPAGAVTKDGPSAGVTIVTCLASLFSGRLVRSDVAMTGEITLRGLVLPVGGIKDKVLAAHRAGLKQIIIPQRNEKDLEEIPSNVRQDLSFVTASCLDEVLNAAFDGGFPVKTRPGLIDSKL
Chain of UniProt P31750 (P31750 whole entry): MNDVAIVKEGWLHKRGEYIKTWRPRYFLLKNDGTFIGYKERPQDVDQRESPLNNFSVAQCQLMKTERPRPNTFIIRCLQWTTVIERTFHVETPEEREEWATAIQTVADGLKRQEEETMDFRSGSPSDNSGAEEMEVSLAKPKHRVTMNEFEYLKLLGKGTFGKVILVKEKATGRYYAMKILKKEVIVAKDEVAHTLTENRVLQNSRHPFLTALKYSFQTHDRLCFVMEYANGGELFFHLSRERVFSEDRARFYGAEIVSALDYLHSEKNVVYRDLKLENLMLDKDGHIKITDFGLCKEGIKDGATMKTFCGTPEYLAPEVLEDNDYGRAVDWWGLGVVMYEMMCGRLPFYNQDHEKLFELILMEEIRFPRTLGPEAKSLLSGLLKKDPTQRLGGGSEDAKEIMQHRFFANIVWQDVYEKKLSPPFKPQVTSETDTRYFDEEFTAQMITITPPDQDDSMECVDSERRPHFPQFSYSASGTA
Chain of UniProt Q99JP0 (Q99JP0 whole entry): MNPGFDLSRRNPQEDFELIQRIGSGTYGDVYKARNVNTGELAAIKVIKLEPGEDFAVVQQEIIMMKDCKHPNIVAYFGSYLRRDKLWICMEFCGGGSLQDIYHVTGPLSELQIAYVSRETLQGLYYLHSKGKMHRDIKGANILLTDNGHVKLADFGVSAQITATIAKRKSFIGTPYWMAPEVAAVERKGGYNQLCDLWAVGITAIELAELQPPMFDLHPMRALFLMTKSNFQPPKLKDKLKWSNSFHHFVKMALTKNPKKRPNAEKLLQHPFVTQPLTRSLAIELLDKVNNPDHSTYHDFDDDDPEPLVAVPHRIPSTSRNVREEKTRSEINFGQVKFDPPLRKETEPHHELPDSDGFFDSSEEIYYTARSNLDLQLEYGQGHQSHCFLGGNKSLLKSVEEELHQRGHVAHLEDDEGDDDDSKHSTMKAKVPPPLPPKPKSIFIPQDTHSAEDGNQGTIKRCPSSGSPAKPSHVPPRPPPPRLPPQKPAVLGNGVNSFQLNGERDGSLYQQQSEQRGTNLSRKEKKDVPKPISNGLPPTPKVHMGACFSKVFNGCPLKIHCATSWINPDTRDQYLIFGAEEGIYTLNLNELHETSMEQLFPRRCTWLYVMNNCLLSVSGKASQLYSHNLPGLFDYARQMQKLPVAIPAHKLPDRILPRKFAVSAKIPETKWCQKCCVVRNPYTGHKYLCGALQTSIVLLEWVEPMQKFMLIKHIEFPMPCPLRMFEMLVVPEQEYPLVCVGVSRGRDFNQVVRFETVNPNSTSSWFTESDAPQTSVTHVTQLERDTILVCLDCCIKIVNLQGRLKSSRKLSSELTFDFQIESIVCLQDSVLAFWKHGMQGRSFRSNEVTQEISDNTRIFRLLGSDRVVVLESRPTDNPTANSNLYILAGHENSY
Chain of UniProt P31324 (P31324 whole entry): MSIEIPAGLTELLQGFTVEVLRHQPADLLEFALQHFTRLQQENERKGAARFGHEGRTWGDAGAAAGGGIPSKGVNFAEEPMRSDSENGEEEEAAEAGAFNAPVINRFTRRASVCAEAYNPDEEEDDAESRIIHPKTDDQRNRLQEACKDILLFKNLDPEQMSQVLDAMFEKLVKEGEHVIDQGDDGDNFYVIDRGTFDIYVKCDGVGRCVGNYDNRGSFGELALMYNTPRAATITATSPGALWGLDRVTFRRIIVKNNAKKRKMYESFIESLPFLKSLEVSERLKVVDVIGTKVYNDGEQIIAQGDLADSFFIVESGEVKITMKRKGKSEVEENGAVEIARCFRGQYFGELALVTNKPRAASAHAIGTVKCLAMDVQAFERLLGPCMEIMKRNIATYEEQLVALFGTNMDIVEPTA
Chain of UniProt Q03147 (Q03147 whole entry): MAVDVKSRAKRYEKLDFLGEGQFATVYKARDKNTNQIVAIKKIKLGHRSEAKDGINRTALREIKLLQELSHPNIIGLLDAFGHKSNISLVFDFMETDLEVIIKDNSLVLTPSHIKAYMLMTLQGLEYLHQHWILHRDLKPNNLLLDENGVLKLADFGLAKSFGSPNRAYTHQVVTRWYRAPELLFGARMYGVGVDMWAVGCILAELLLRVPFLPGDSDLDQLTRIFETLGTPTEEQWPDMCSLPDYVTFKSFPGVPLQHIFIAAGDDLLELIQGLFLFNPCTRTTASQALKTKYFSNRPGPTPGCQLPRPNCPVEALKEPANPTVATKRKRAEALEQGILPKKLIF
Chain of UniProt Q9DB30 (Q9DB30 whole entry): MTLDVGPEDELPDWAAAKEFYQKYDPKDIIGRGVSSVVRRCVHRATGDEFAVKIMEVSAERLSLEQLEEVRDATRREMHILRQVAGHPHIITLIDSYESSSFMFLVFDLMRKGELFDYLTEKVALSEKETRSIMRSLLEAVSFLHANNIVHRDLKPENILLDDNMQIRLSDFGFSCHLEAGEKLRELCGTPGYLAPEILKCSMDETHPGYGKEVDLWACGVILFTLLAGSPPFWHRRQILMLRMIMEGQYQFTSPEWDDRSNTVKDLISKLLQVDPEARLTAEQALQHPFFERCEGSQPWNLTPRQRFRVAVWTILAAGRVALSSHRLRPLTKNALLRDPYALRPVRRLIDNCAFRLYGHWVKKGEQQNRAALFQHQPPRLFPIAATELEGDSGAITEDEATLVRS
Chain of UniProt P14685 (P14685 whole entry): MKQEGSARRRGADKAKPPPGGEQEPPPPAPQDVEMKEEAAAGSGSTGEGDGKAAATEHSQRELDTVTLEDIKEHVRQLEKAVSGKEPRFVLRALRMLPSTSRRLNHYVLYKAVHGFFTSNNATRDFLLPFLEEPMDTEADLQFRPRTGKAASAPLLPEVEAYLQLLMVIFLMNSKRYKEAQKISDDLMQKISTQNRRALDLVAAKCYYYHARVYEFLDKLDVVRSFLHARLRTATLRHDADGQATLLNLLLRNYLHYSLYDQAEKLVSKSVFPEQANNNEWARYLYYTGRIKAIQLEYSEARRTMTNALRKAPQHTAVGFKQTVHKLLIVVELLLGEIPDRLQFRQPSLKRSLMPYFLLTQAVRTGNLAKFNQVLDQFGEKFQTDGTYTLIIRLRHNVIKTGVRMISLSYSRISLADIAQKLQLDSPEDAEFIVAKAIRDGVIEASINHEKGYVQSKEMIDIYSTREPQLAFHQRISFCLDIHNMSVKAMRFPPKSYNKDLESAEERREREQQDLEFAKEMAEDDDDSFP
Chain of UniProt P58044 (P58044 whole entry): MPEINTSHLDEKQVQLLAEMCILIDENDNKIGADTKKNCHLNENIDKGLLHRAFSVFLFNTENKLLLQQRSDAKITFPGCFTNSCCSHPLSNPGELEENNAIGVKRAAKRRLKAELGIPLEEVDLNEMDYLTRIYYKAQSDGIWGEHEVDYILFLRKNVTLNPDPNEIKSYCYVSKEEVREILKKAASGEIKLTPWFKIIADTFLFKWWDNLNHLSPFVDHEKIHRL

Compound in this experiment: CN[C@@H]1C[C@H]2O[C@@](C)([C@@H]1OC)n1c3ccccc3c3c4c(c5c6ccccc6n2c5c31)C(=O)NC4 [staurosporine]
The experiment can be described thus: log2 fold change of tryptic peptide abundance, ligand vs vehicle (limited proteolysis) (log2 ratio); higher = more trypsin-susceptible (destabilized). To be noted: ligand concentration: 20 uM; sample: mouse liver crude lysate; replicate design: treated separately.
Consider “UniProt Q9DBN5 (peptide sequence: NEKDLEEIPSNVR, peptide start residue: 804)”, for which the log2 fold change is -1.06.

For “UniProt P47757 (peptide sequence: QMEKDETVSDCSPHIANIGR, peptide start residue: 196)”, the log2 fold change was -1.11.

For the target “UniProt Q9JM62 (peptide sequence: NVATEALGALEAR, peptide start residue: 16)”, the log2 fold change turned out to be 0.439.

Consider “UniProt P18654 (peptide sequence: GAMAATYSALNR, peptide start residue: 701)”, for which the log2 fold change was 0.612.

“UniProt Q05020 (peptide sequence: TYPISMDEK, peptide start residue: 59)”: the log2 fold change turned out to be 0.537.

With “UniProt Q61136 (peptide sequence: LNDADPDDKFHCLR, peptide start residue: 739)”, the log2 fold change was -1.19.

As for “UniProt Q5F2E8 (peptide sequence: AGNILLTEPGQVK, peptide start residue: 150)”, the log2 fold change was -2.13.

On to “UniProt Q9WU19 (peptide sequence: LAMALSGCQNVK, peptide start residue: 342)”, for which the log2 fold change was 0.411.

Take “UniProt Q921S7 (peptide sequence: HFVPWLAR, peptide start residue: 65)”: the log2 fold change came out at 0.415.

On to “UniProt Q8R4K2 (peptide sequence: GCVNNTIVAVK, peptide start residue: 203)”, for which the log2 fold change was -2.95.

In the case of “UniProt P43883 (peptide sequence: DQYPYLR, peptide start residue: 38)”, the log2 fold change was determined as 0.671.

As for “UniProt Q8BTH8 (peptide sequence: GSLPWQGLK, peptide start residue: 245)”, the log2 fold change was -0.593.

As to “UniProt P31750 (peptide sequence: HPFLTALK, peptide start residue: 209)”, the log2 fold change is -1.6.

In the case of “UniProt Q91W52 (peptide sequence: LITTWEK, peptide start residue: 203)”, the log2 fold change stood at 0.417.

In the case of “UniProt Q9JHU4 (peptide sequence: SNLPDNLK, peptide start residue: 2024)”, the log2 fold change was 0.261.

Regarding “UniProt Q8C0K5 (peptide sequence: GEHTYSGIIHAFK, peptide start residue: 164)”, the log2 fold change amounted to 0.837.

“UniProt Q9EP53 (peptide sequence: SHLLQQNQR, peptide start residue: 890)”: the log2 fold change is -0.636.

“UniProt P58044 (peptide sequence: WWDNLNHLSPFVDHEK, peptide start residue: 208)”: the log2 fold change was 1.05.

“UniProt P47809 (peptide sequence: ISPEQHWDFTAEDLK, peptide start residue: 87)”: the log2 fold change was -0.533.

Consider “UniProt Q3TLP5 (peptide sequence: GLLPGAGGTQR, peptide start residue: 170)”, for which the log2 fold change stood at 0.658.

On to “UniProt Q99JP0 (peptide sequence: NVNTGELAAIK, peptide start residue: 35)”, for which the log2 fold change was -1.82.

On to “UniProt P33622 (peptide sequence: GWMDNHFR, peptide start residue: 61)”, for which the log2 fold change worked out at 0.483.

As for “UniProt P50285 (peptide sequence: TQLREPVLNDELPGR, peptide start residue: 277)”, the log2 fold change is 0.327.

As to “UniProt Q9QZD8 (peptide sequence: MTGMALQVVR, peptide start residue: 43)”, the log2 fold change is 0.567.

Regarding “UniProt Q3TWW8 (peptide sequence: CSWQDLKDFMR, peptide start residue: 121)”, the log2 fold change is 1.07.

Consider “UniProt O35099 (peptide sequence: YLHDNQIVHR, peptide start residue: 800)”, for which the log2 fold change is -3.12.

Regarding “UniProt O55137 (peptide sequence: GLAPEQPVTLR, peptide start residue: 25)”, the log2 fold change was -0.292.

In the case of “UniProt Q8C4X2 (peptide sequence: DVKPENFLIGRPGNK, peptide start residue: 162)”, the log2 fold change is -1.22.

As to “UniProt Q9DB30 (peptide sequence: IMEVSAER, peptide start residue: 54)”, the log2 fold change is -3.03.

As for “UniProt O70551 (peptide sequence: SAEHYTETALDEIR, peptide start residue: 113)”, the log2 fold change is -2.75.

As to “UniProt Q9Z2B9 (peptide sequence: KIPAPFRPQIR, peptide start residue: 313)”, the log2 fold change was -1.34.

“UniProt Q8BHC4 (peptide sequence: HVVQPGYPAHR, peptide start residue: 37)”: the log2 fold change worked out at 0.384.

Turning to “UniProt Q03147 (peptide sequence: DKNTNQIVAIKK, peptide start residue: 31)”, the log2 fold change was -2.43.

As to “UniProt P14685 (peptide sequence: ISLADIAQK, peptide start residue: 413)”, the log2 fold change was -0.355.

“UniProt Q6ZQ89 (peptide sequence: FIHQECLVQWLK, peptide start residue: 34)”: the log2 fold change amounted to 0.572.

Consider “UniProt Q9D6U8 (peptide sequence: HESLTSLNLER, peptide start residue: 130)”, for which the log2 fold change is 0.435.

“UniProt P31324 (peptide sequence: LKVVDVIGTK, peptide start residue: 284)”: the log2 fold change was 1.51.

For the target “UniProt P30561 (peptide sequence: HKLDFTPIGCDAK, peptide start residue: 285)”, the log2 fold change is -1.1.
